High-throughput results as filed in PubChem.
In the library only some 1.8% were active in any assay of this set; here they are far more common.
AF4-AF9 inh: MLL-AF4/AF9 protein interaction inhibition | P42568 | AlphaScreen, biotin-AF4 peptide binding to FLAG-AF9 | inhibition, % at 10 µM | 0.47% of 350,000 active;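 active means every replicate reaching a set inhibition limit, whatever the replicate mean, cut at about 25% in these data; inconclusive means mean inhibition reaches that limit but some replicates miss it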
ERAP1 HTS inh: inhibitors of human ERAP1 aminopeptidase; Q9NZ08; recombinant ERAP1, Leu-AMC fluorescence, 60 min; inhibition, % at 10.7 µM; 0.15% of 340,000 active; AID 652197;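 active means mean replicate inhibition of at least 30%, or all replicates individually reaching that 30% level; inactive means mean below 30% and not every replicate reaching it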
ERp5 block: inhibitors of human ERp5; AID 651711; ERp5 insulin aggregation, absorbance 650 nm, 90 min; Q15084; inhibition, % at 9.99 µM; 0.05% of 350,000 active;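 active means mean replicate inhibition above about 25%, with every replicate also reaching it, limit read from the data, passing the limit was not always enough; inconclusive means only one of those two criteria met; inactive means neither criterion met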
PDI inh: PDI (human) enzyme inhibition. P07237. PDI insulin aggregation turbidity, A650, 90 min. inhibition, % at 10 µM. 0.052% of 350,000 active. AID 588391;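 active means mean inhibition across replicates of 30% or more, whatever share of single replicates reach that level; inconclusive means mean inhibition below 30% while every single replicate reaches 30%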
Target sequence (P07237 whole entry, looked up): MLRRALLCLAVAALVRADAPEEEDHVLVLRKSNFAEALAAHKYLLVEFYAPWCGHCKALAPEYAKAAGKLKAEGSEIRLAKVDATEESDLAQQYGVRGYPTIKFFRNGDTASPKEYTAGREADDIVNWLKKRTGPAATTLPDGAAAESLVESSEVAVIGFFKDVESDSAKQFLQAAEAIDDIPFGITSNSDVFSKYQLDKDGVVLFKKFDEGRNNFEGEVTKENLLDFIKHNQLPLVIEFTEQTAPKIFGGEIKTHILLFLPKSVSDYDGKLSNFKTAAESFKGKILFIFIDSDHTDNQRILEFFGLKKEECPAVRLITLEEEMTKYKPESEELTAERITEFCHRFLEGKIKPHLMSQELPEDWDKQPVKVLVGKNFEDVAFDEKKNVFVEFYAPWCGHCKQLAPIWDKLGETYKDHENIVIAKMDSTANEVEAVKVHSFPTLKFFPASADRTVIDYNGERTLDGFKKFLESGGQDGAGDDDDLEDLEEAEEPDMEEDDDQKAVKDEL
DENV2 CPE rescue: DENV2-induced cell death inhibition. DENV2-infected cells, cytopathic effect rescue, plate reader. CPE inhibition, % at 9.99 µM. 1.7% of 350,000 active. AID 651640; in the data active means CPE inhibition above about 20%, passing the limit was not always enough; inconclusive means no clear call, values can overlap the other calls; tested in BHK-21 cells
Large screens that a line does not name were inactive; ! = a repeat was not active.

COCC(=O)N1CCCCN2[C@H](CO)[C@@H](c3ccc(-c4ccccc4)cc3)[C@H]2C1	DENV2 CPE rescue 40 (no result: PDI inh)
O=C(c1cccnc1)N1CC(=O)N2[C@H](CO)[C@@H](c3ccc(/C=C/c4ccccc4)cc3)[C@H]2C1	AF4-AF9 inh 27 (no result: PDI inh)
CCN1CCSc2ccc(C(=O)NCc3ccccc3F)cc21	AF4-AF9 inh 25 (no result: PDI inh)
COc1ccc(S(=O)(=O)Nc2ccc3c(c2)C(=O)N([C@@H](C)CO)C[C@@H](C)[C@@H](CN(C)C(=O)Nc2c(C)noc2C)OCCCC[C@H](C)O3)cc1	none (no result: PDI inh)
C[C@H](CO)N1C[C@H](C)[C@H](CN(C)Cc2ccc(-c3ccccc3)cc2)Oc2ccc(NC(=O)Nc3cccc4ccccc34)cc2C1=O	DENV2 CPE rescue 25 (no result: PDI inh)
COc1ccc(NC(=O)C2C(c3ccc4c(c3)OCO4)=Nc3ccccc3N2C(C)=O)cc1 (configuration not stated)	DENV2 CPE rescue 27 (no result: AF4-AF9 inh, PDI inh)
C[C@H](CO)N1C[C@H](C)[C@H](CN(C)Cc2ccc(-c3ccccc3)cc2)Oc2ccc(NS(C)(=O)=O)cc2C1=O	none (no result: PDI inh)
Cc1ccc(-n2cc(CNCCn3nc(C)cc3C)c(-c3ccc(F)cc3)n2)cc1	none
COc1ccc(NC(=O)Nc2ccc3c(c2)CC(=O)N([C@H](C)CO)C[C@@H](C)[C@H](CN(C)S(=O)(=O)c2ccc(OC)cc2)O3)cc1	none (no result: PDI inh)
Cc1ccc(S(=O)(=O)Nc2ccc3c(c2)C(=O)N([C@@H](C)CO)C[C@H](C)[C@@H](CN(C)S(C)(=O)=O)OCCCC[C@H](C)O3)cc1	DENV2 CPE rescue 29 (no result: PDI inh)
O=C(N[C@@H]1C=C[C@H](CC(=O)N2CCc3ccccc3C2)O[C@@H]1CO)C1CC1	none (no result: PDI inh)
Cc1ccc2[nH]c3c(c2c1)CNCC3	none
COCC(=O)N1C[C@@H](C)[C@H](OC)CN(C)C(=O)c2ccc(NC(=O)c3cc(C)on3)cc2OC[C@H]1C	none (no result: PDI inh)
CCc1c(-c2cccc(Cl)c2)ncn1Cc1cccc(-c2ccccc2)c1	DENV2 CPE rescue 22 (no result: AF4-AF9 inh, PDI inh)
Cc1noc(C)c1S(=O)(=O)Nc1ccc2c(c1)C(=O)N([C@@H](C)CO)C[C@H](C)[C@@H](CN(C)Cc1ccncc1)OCCCC[C@@H](C)O2	DENV2 CPE rescue 22 (no result: PDI inh)
O=C(C[C@@H]1CC[C@H](NC(=O)Nc2ccccc2F)[C@H](CO)O1)NCc1ccc(-c2ccccc2)cc1	none (no result: PDI inh)
COc1ccc2c3c(n(C)c2c1)[C@@H](CO)N(CC1CCCCC1)CC31CCN(C(C)=O)CC1	none (no result: PDI inh)
C/C=C/c1ccc2c(c1)O[C@H](CN(C)C(=O)Cc1ccccc1)[C@@H](C)CN([C@@H](C)CO)S2(=O)=O	none (no result: PDI inh)
CO[C@@H]1CN(C)C(=O)c2ccc(NC(=O)c3ccc(-c4ccccc4)cc3)cc2OC[C@@H](C)NC[C@H]1C	none (no result: PDI inh)
CO[C@H](CN(C)C(=O)c1cnccn1)[C@@H](C)CN([C@H](C)CO)S(=O)(=O)c1ccc(Cl)cc1	none (no result: PDI inh)
CN(C)S(=O)(=O)N1CCC(Oc2ccc(C(=O)N3CCCCCCC3)cc2)CC1	DENV2 CPE rescue 45
COc1ccccc1/C=N/NC(=O)c1ccccc1Cl	none
C[C@@H]1CN([C@@H](C)CO)C(=O)Cc2cc(NC(=O)C3CC3)ccc2O[C@H]1CN(C)C(=O)Nc1ccc2c(c1)OCO2	none (no result: PDI inh)
CCCC(=O)Nc1ccc2c(c1)C(=O)N(C)C[C@@H](OC)[C@H](C)CN(Cc1ccc(-c3ccccn3)cc1)[C@H](C)CO2	none (no result: PDI inh)
CNC(=S)N1CCC(C(=O)c2ccc(Cl)cc2)CC1	DENV2 CPE rescue 22
CCN1[C@H](C(=O)NC2CCCC2)[C@@H](CO)[C@@H]2Cn3c(ccc(-c4ccccc4F)c3=O)[C@@H]21	none (no result: PDI inh)
COc1ccc2c3c(n(C)c2c1)[C@H](CO)N(C(C)=O)CC31CCN(Cc2nccs2)CC1	none (no result: ERAP1 HTS inh, ERp5 block, PDI inh)
Oc1cc(Nc2ccncc2)cc2cccnc12	AF4-AF9 inh 70
C[C@H](c1ccccc1)N1C[C@@H](COCc2ccccc2)Oc2cccc(Oc3ccccc3)c2S1(=O)=O	none (no result: ERAP1 HTS inh, PDI inh)
COCC(=O)N1CCCCN2[C@@H](CO)[C@@H](c3ccc(-c4ccc(C)cc4)cc3)[C@@H]2C1	DENV2 CPE rescue 66 (no result: PDI inh)
Cc1noc(C)c1S(=O)(=O)Nc1ccc2c(c1)C(=O)N([C@@H](C)CO)C[C@@H](C)[C@H](CN(C)Cc1ccncc1)OCCCC[C@H](C)O2	none (no result: PDI inh)
Cc1ccc(-n2cc(CNCCc3ncc(C)[nH]3)c(-c3ccc(F)cc3)n2)cc1	AF4-AF9 inh 28
COc1ccc(/C=C(/NC(=O)c2ccc(OC)c(OC)c2)C(=O)NCCc2c[nH]c3ccccc23)cc1	DENV2 CPE rescue 20
Cc1noc(C)c1S(=O)(=O)Nc1ccc2c(c1)C(=O)N([C@@H](C)CO)C[C@H](C)[C@@H](CN(C)Cc1ccc(Cl)c(Cl)c1)OCCCC[C@H](C)O2	DENV2 CPE rescue 23 (no result: PDI inh)
Cc1ccc(S(=O)(=O)N(C)C[C@@H]2Oc3ccc(NC(=O)Cn4cnnn4)cc3CC(=O)N([C@@H](C)CO)C[C@@H]2C)cc1	none (no result: PDI inh)
O=S(=O)(c1ccc(F)cc1)N1CCCCN2[C@H](C1)[C@@H](c1ccc(-c3ccccc3)cc1)[C@@H]2CO	none (no result: PDI inh)
c1ccc(C2=Nc3c(ccc4ccccc34)C(c3ccncc3)=NN2)cc1	AF4-AF9 inh 34
CC(=O)Nc1ccc(S(=O)(=O)NC2=C(N3CCN(c4ccc(F)cc4)CC3)C(=O)c3ccccc3C2=O)cc1	AF4-AF9 inh 45 (no result: DENV2 CPE rescue)
O=C(c1ccccc1)N1[C@H](CO)[C@H](c2ccccc2)C12CN(CCC(F)(F)F)C2	DENV2 CPE rescue 20 (no result: PDI inh)
CO[C@@H]1CN(C)C(=O)c2ccc(NC(=O)Nc3ccccc3)cc2OC[C@@H](C)N(C(C)=O)C[C@@H]1C	DENV2 CPE rescue 51 (no result: PDI inh)
C[C@@H]1CN([C@H](C)CO)C(=O)c2cccc(NC(=O)Nc3ccc4c(c3)OCO4)c2O[C@H]1CN(C)Cc1ccc(Oc2ccccc2)cc1	ERp5 block 32 (no result: PDI inh)
C[C@H](CO)N1C[C@H](C)[C@@H](CN(C)CC2CCCCC2)Oc2c(NC(=O)C3CC3)cccc2C1=O	none
CN1C(=O)c2cc(NC(=O)c3ccc(F)cc3)ccc2OC[C@H]2O[C@H](CC(=O)O)CC[C@@H]21	none (no result: PDI inh)
COc1ccc(NC(=O)Nc2ccc3c(c2)CC(=O)N([C@H](C)CO)C[C@H](C)[C@H](CN(C)S(=O)(=O)c2cn(C)cn2)O3)cc1	DENV2 CPE rescue 26.7 (no result: PDI inh)
O=C(Nc1ccc2c(c1)OCO2)N[C@H]1CC[C@@H](CCNC(=O)C2CCOCC2)O[C@H]1CO	DENV2 CPE rescue inconclusive (no result: PDI inh)
O=C(O)C[C@H]1C[C@@H]2c3cc(NC(=O)C4CCC4)ccc3O[C@@H]2[C@H](CO)O1	none (no result: PDI inh)
CCCCCCCCCCCCCCCC[n+]1cccc(C(=O)N(CC)CC)c1	ERAP1 HTS inh 68
C=CC(=O)Nc1cccc(Oc2nc(Nc3ccc(N4CCN(C)CC4)cc3OC)ncc2Cl)c1	AF4-AF9 inh 63 (no result: ERAP1 HTS inh, PDI inh)
CN(C)C(=O)c1ccc(-c2ccc([C@H]3[C@H]4CN(S(C)(=O)=O)CCCCN4[C@H]3CO)cc2)cc1	AF4-AF9 inh 34.2 (no result: PDI inh)
CN(C)c1ccc(-c2cc3ccccc3c(=O)o2)cc1	DENV2 CPE rescue 114
CC(C)C#Cc1cnc2c(c1)C(=O)N([C@@H](C)CO)C[C@H](C)[C@@H](CN(C)C(=O)Nc1cccc(F)c1)O2	none (no result: PDI inh)
O=C(Cc1cccc(NC(=O)C2CCCN(C(=O)C3CCCCC3)C2)c1)Nc1ccc(C(=O)N2CCOCC2)cc1 (configuration not stated)	DENV2 CPE rescue 24
